The supplement of paper PMC10849652
The full data set covers some 8,800 targets. This sample favours those with a hit. About 0.5% of all pairs of compound and target were hits.

How the values were obtained:
Experiment in all cases: log2 fold change, soluble protein after heating vs DMSO (PISA); higher = thermal stabilisation; K562 lysate, 10 uM; active = over 0.2 and 3.5 SD of the protein, either way, in both replicates (recomputed)
erlotinib = compound: C#Cc1cccc(Nc2ncnc3cc(OCCOC)c(OCCOC)cc23)c1 [erlotinib]
Outline: (§1)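 The values are log-two fold changes in thermal stability compared with solvent controls and come from duplicates. They were obtained by TMTpro 16plex LC-MS/MS, with channel sums equalised, on the supernatant after 21,000xg for 90 min. That supernatant came from crude K562 extract at 1 mg/mL protein treated with 10 μM compound for 30 min, heated for 3 min across 48°C-58°C, pooled and brought to 0.5% NP-40 at 4°C.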

[1] = compound: C/C(=N\NC(=O)C1=CC(=CC=C1)S(=O)(=O)N2CCOCC2)/C3=C(C=CC(=C3)Cl)O
Outline: as §1

[2] = compound: C1=CC(=CC=C1C2=NC3=C(N2)C=C(C=C3)C(=O)N)OC4=CC=C(C=C4)Cl
Outline: as §1

[3] = compound: C1=CC2=C(C=CC(=C2)/C=C\3/C(=O)NC(=NCC4=CC=CS4)S3)N=C1
Outline: as §1

[4] = compound: C1=CC2=NC=CN=C2C=C1/C=C/3\C(=O)NC(=O)S3
Outline: as §1

[5] = compound: C1=CC=C(C=C1)C2=NC(=C(N2)C3=CC=NC=C3)C4=CC(=C(C=C4)Cl)O
Outline: as §1

[6] = compound: C1=CC=C2C(=C1)C3=NNC4=CC=CC(=C43)C2=O
Outline: as §1

[7] = compound: C1CCN(C1)C(=O)NC2=CC=CC(=C2)NC3=NC=C(C(=N3)NCCC4=CN=CN4)Br
Outline: as §1

[8] = compound: C1CN(CCC1(CC2=CC=C(C=C2)Cl)N)C3=NC=NC4=C3C=CN4
Outline: as §1

IRAK-1-4 Inhibitor I = compound: C1COCCN1CCN2C3=CC=CC=C3N=C2NC(=O)C4=CC(=CC=C4)[N+](=O)[O-] [IRAK-1-4 Inhibitor I]
Outline: as §1

ibrutinib = compound: C=CC(=O)N1CCC[C@@H](n2nc(-c3ccc(Oc4ccccc4)cc3)c3c(N)ncnc32)C1 [ibrutinib]
Outline: as §1

[9] = compound: CC(=O)c1cnc2ccc(-c3cc(Cl)c(O)c(Cl)c3)nc2c1N[C@H]1CC[C@H](CN(C)C)CC1
Outline: as §1

ralimetinib = compound: CC(C)(C)Cn1c(N)nc2ccc(-c3[nH]c(C(C)(C)C)nc3-c3ccc(F)cc3)nc21 [ralimetinib]
Outline: as §1

[10] = compound: CC(C)(O)CC(=O)NCCn1ccc2ncnc(Nc3ccc(Oc4cccc(C(F)(F)F)c4)c(Cl)c3)c21
Outline: as §1

[11] = compound: CC(C)C1=C2N=C(C=C(N2N=C1)NCC3=CC=CC=C3)NCCCCCCN
Outline: as §1

[12] = compound: CC1=C(C(CC(=O)N1)C2=CC=C(C=C2)C(F)(F)F)C(=O)NC3=C(C=C4C(=C3)C=NN4)F
Outline: as §1

[13] = compound: CC1=C(C2=C(C=C1)C(=O)C3=CC=CC=C3N2CCCN)C
Outline: as §1

[14] = compound: CC1=C(C=C(C=C1)NC(=O)C2=CC(=CC=C2)C(C)(C)C#N)NC3=CC4=C(C=C3)N=CN(C4=O)C
Outline: as §1

[15] = compound: CC1=C(C=C(C=C1)NC(=O)C2=CC(=CC=C2)N(C)C)NC(=O)C3=CC=C(C=C3)O
Outline: as §1

[16] = compound: CC1=CC=C(C=C1)SC2=C3C=C(SC3=CN=C2)C(=O)N
Outline: as §1

Measured: log2 fold change

VAMP2 (UniProt P63027)
Chain of UniProt P63027 (P63027 whole entry, looked up): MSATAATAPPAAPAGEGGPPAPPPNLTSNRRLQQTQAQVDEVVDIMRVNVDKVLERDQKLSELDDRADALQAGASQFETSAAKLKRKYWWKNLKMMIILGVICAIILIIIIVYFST
inactive: erlotinib -0.083 | [1] 0.055 | [2] -0.024 | [3] -0.063 | [4] 0.063 | [5] -0.082 | [6] -0.037 | [7] 0.081 | [8] -0.009 | IRAK-1-4 Inhibitor I -0.033 | ibrutinib -0.039 | [9] -0.027 | ralimetinib 0.002 | [10] -0.006 | [11] -0.036 | [12] -0.069 | [13] -0.01 | [14] -0.048 | [15] 0.047 | [16] 0.035

WDR62 isoform 4 (UniProt O43379)
inactive: erlotinib 0.017 | [1] -0.027 | [2] -0.018 | [3] -0.007 | [4] -0.012 | [5] 0.017 | [6] -0.052 | [7] 0.024 | [8] -0.008 | IRAK-1-4 Inhibitor I 0.011 | ibrutinib -0.023 | [9] 0.027 | ralimetinib 0.013 | [10] -0.051 | [11] -0.007 | [12] 0.033 | [13] -0.016 | [14] 0.023 | [15] -0.002 | [16] -0.029

WDR20 isoform 7 (UniProt Q8TBZ3)
inactive: erlotinib -0.001 | [1] -0.105 | [2] 0.043 | [3] 0.04 | [4] -0.117 | [5] 0.094 | [6] -0.016 | [7] -0.05 | [8] 0.092 | IRAK-1-4 Inhibitor I 0.026 | ibrutinib 0.003 | [9] -0.001 | ralimetinib 0.088 | [10] -0.023 | [11] -0.019 | [12] 0.087 | [13] 0.044 | [14] 0.058 | [15] -0.003 | [16] 0.014

WDR7 (UniProt Q9Y4E6)
inactive: erlotinib 0.05 | [1] -0.076 | [2] -0.016 | [3] -0.059 | [4] -0.001 | [5] -0.005 | [6] -0.038 | [7] 0.018 | [8] 0.042 | IRAK-1-4 Inhibitor I 0.01 | ibrutinib 0.067 | [9] 0.04 | ralimetinib 0.063 | [10] -0.075 | [11] -0.03 | [12] -0.005 | [13] -0.013 | [14] 0.037 | [15] -0.06 | [16] -0.013

ZC3H13 (UniProt Q5T200)
Chain of UniProt Q5T200 (Q5T200 whole entry, looked up): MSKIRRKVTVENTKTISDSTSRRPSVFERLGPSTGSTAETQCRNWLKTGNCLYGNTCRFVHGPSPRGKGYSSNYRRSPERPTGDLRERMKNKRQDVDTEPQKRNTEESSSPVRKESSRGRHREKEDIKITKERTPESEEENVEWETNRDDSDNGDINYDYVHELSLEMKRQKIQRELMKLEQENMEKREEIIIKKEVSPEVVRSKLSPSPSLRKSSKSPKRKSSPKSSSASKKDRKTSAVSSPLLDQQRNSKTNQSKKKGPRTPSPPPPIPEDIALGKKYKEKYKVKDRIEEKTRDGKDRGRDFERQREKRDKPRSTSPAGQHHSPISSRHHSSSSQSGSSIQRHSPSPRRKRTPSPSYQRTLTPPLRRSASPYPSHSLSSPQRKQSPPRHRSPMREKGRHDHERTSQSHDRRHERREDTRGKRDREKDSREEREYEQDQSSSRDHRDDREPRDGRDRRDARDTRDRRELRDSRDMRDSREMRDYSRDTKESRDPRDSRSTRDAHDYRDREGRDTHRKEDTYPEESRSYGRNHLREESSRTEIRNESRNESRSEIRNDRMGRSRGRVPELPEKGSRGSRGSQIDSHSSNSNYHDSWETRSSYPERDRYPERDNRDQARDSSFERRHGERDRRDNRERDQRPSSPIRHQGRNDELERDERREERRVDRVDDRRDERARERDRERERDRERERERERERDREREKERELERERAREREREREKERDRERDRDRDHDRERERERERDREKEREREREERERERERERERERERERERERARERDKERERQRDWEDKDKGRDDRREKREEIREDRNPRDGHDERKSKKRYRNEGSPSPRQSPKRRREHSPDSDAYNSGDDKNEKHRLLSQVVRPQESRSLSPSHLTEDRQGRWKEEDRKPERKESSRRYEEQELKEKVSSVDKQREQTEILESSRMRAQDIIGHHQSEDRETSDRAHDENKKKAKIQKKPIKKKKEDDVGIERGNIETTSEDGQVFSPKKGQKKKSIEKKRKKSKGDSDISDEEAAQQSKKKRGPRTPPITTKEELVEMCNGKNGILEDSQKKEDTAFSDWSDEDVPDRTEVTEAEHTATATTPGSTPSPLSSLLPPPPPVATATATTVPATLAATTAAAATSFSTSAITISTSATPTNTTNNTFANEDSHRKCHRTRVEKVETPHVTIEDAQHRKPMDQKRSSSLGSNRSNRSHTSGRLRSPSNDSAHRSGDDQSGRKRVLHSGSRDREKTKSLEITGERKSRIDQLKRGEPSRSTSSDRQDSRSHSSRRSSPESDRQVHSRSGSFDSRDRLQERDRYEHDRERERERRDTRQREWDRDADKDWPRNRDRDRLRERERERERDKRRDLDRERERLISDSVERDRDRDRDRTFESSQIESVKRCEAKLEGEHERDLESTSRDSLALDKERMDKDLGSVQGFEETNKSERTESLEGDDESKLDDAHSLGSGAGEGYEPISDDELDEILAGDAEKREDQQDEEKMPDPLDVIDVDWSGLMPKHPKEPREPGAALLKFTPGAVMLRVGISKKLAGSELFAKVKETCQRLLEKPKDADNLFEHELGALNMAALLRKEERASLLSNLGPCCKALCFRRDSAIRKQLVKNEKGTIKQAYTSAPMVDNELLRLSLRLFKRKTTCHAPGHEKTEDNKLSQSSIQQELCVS
inactive: erlotinib 0.081 | [1] 0.003 | [2] 0.034 | [3] -0.027 | [4] -0.071 | [5] 0.075 | [6] -0.045 | [7] -0.016 | [8] -0.043 | IRAK-1-4 Inhibitor I 0.007 | ibrutinib 0.046 | [9] 0.009 | ralimetinib -0.003 | [10] -0.072 | [11] 0.058 | [12] -0.101 | [13] 0.046 | [14] 0.08 | [15] -0.01 | [16] -0.022

ZNF451 (UniProt Q9Y4E5)
inactive: erlotinib 0.036 | [1] -0.064 | [2] -0.007 | [3] -0.002 | [4] -0.032 | [5] 0.002 | [6] -0.014 | [7] -0.096 | [8] 0.026 | IRAK-1-4 Inhibitor I -0.009 | ibrutinib 0.004 | [9] 0.019 | ralimetinib 0.02 | [10] 0.007 | [11] -0.011 | [12] 0.033 | [13] -0.003 | [14] -0.012 | [15] 0.019 | [16] 0.055

ZDHHC18 (UniProt Q9NUE0)
Chain of UniProt Q9NUE0 (Q9NUE0 whole entry, looked up): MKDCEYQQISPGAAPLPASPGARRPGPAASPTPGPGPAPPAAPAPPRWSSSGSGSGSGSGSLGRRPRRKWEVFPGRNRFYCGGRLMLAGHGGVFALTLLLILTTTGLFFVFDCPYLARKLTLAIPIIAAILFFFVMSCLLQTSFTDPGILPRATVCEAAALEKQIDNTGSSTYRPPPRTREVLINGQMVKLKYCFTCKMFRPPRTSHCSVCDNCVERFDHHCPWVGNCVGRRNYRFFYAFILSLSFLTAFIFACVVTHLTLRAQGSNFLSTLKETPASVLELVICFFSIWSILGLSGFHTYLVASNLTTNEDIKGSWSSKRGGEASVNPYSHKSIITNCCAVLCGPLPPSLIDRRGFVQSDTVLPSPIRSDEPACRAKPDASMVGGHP
inactive: erlotinib 0.265 | [1] -0.057 | [2] -0.371 | [3] -0.052 | [4] -0.135 | [5] 0.004 | [6] 0.038 | [7] -0.022 | [8] 0.075 | IRAK-1-4 Inhibitor I 0.13 | ibrutinib -0.103 | [9] 0.057 | ralimetinib 0.093 | [10] -0.017 | [11] -0.137 | [12] 0.019 | [13] 0.209 | [14] -0.022 | [15] 0.073 | [16] -0.01

WAC (UniProt Q9BTA9)
Chain of UniProt Q9BTA9 (Q9BTA9 whole entry, looked up): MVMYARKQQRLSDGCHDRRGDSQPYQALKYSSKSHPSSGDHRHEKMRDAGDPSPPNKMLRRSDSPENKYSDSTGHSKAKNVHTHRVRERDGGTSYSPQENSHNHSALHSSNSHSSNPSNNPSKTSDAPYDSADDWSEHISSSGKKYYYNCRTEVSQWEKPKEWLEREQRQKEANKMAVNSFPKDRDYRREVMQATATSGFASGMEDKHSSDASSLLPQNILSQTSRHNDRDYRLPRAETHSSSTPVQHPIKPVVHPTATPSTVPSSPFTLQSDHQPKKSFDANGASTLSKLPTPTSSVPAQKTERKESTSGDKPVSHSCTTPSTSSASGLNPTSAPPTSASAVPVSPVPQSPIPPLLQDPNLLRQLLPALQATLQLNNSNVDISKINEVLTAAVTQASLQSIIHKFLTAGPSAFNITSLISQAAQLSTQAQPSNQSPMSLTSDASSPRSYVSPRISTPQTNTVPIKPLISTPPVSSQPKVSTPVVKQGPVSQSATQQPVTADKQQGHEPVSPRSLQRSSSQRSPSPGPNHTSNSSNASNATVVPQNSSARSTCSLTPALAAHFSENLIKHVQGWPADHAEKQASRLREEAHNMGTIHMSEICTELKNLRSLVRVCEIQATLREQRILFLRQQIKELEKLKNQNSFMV
inactive: erlotinib 0.027 | [1] 0.004 | [2] 0.027 | [3] 0.092 | [4] -0.064 | [5] 0.008 | [6] -0.076 | [7] 0.051 | [8] 0.015 | IRAK-1-4 Inhibitor I -0.006 | ibrutinib -0.062 | [9] -0.008 | ralimetinib -0.012 | [10] -0.054 | [11] -0.009 | [12] 0.046 | [13] 0.034 | [14] -0.016 | [15] 0.022 | [16] 0.004

VAV1 (UniProt P15498)
inactive: erlotinib 0.02 | [1] 0.081 | [2] -0.022 | [3] 0.001 | [4] -0.043 | [5] 0.037 | [6] -0.082 | [7] -0.004 | [8] -0.002 | IRAK-1-4 Inhibitor I -0.009 | ibrutinib -0.057 | [9] 0.054 | ralimetinib 0.083 | [10] -0.042 | [11] 0.009 | [12] -0.004 | [13] -0.034 | [14] -0.078 | [15] 0.046 | [16] 0.082

USP34 (UniProt Q70CQ2)
inactive: erlotinib 0.043 | [1] 0.018 | [2] -0.039 | [3] 0.029 | [4] -0.008 | [5] 0.012 | [6] -0.002 | [7] 0.003 | [8] 0.003 | IRAK-1-4 Inhibitor I -0.001 | ibrutinib 0.002 | [9] 0.006 | ralimetinib 0.011 | [10] -0.027 | [11] 0.001 | [12] -0.001 | [13] -0.032 | [14] 0.014 | [15] 0.026 | [16] 0

WEE1 (UniProt P30291)
Chain of UniProt P30291 (P30291 whole entry, looked up): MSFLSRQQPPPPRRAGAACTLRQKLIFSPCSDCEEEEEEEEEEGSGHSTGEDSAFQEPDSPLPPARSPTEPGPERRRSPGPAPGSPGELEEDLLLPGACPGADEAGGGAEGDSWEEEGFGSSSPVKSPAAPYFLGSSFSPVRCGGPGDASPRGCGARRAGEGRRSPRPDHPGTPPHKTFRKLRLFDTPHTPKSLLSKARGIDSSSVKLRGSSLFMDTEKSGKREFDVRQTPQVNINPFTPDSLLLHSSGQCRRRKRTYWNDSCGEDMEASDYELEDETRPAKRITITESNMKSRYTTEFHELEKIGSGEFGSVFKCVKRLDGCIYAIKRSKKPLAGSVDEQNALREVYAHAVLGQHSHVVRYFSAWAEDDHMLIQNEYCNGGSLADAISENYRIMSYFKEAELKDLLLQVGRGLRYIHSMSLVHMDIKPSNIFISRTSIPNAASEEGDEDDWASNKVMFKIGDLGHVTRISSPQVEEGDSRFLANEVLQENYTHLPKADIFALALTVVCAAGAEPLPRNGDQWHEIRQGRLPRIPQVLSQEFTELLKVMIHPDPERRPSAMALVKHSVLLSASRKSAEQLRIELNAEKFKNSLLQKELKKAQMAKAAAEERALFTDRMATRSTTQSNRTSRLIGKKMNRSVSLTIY
inactive: erlotinib 0.079 | [1] -0.014 | [2] -0.091 | [3] -0.051 | [4] 0.019 | [5] 0.01 | [6] -0.006 | [7] -0.07 | [8] 0.021 | IRAK-1-4 Inhibitor I 0.056 | ibrutinib -0.028 | [9] 0.139 | ralimetinib -0.017 | [10] -0.062 | [11] -0.031 | [12] -0.032 | [13] -0.012 | [14] 0.023 | [15] -0.105 | [16] -0.038

USP8 (UniProt P40818)
inactive: erlotinib -0.011 | [1] -0.034 | [2] 0.026 | [3] -0.004 | [4] -0.034 | [5] 0.014 | [6] -0.028 | [7] -0.014 | [8] 0.006 | IRAK-1-4 Inhibitor I -0.019 | ibrutinib 0.048 | [9] -0.009 | ralimetinib 0 | [10] -0.014 | [11] 0.015 | [12] 0.004 | [13] -0.007 | [14] -0.001 | [15] 0.018 | [16] 0.009

YES1 (UniProt P07947)
Chain of UniProt P07947 (P07947 whole entry, looked up): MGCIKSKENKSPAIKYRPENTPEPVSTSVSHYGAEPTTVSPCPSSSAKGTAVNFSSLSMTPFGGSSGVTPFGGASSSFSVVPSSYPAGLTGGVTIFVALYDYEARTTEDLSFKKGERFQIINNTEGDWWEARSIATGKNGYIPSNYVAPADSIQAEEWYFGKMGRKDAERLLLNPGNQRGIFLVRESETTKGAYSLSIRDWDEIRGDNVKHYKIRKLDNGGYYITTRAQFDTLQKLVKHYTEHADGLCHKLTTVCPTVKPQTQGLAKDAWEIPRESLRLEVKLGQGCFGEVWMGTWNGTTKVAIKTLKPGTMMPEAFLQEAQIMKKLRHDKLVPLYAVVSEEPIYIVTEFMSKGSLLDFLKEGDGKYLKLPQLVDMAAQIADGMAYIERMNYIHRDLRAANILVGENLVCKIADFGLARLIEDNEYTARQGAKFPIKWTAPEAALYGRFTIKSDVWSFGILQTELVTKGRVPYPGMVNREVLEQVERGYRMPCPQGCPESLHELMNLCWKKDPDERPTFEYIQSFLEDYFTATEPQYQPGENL
active: ibrutinib 0.988 | [10] 0.511
inactive: erlotinib -0.045 | [1] 0.064 | [2] 0.005 | [3] -0.045 | [4] -0.023 | [5] -0.031 | [6] -0.105 | [7] 0.027 | [8] 0.016 | IRAK-1-4 Inhibitor I 0.003 | [9] -0.012 | ralimetinib -0.259 | [11] 0.061 | [12] 0.2 | [13] 0.044 | [14] 0.192 | [15] -0.005 | [16] -0.131

YRDC (UniProt Q86U90)
Chain of UniProt Q86U90 (Q86U90 whole entry, looked up): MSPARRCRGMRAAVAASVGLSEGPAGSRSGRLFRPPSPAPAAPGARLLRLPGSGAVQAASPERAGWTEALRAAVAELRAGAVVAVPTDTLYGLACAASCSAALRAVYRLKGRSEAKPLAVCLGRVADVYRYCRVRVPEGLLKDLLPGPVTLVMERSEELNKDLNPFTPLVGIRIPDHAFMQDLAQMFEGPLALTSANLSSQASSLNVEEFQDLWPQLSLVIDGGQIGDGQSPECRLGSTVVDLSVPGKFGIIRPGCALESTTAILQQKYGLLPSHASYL
inactive: erlotinib 0.009 | [1] 0.03 | [2] -0.001 | [3] -0.018 | [4] -0.021 | [5] 0.036 | [6] 0.081 | [7] -0.065 | [8] 0.006 | IRAK-1-4 Inhibitor I -0.02 | ibrutinib 0.01 | [9] -0.002 | ralimetinib 0.025 | [10] -0.012 | [11] 0.027 | [12] -0.006 | [13] -0.015 | [14] 0.021 | [15] 0.007 | [16] 0.008

WDR45 isoform 2 (UniProt Q9Y484)
Chain of UniProt Q9Y484 (Q9Y484 whole entry, looked up): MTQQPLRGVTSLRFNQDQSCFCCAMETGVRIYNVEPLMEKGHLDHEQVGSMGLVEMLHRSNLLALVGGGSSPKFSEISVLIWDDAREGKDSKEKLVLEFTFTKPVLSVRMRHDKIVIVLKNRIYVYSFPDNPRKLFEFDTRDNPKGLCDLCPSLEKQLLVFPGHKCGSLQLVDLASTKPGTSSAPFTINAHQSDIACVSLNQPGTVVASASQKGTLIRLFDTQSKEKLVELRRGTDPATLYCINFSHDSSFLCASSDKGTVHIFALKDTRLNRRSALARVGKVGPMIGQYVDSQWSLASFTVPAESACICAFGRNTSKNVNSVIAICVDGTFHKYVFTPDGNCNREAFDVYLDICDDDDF
inactive: erlotinib -0.047 | [1] -0.032 | [2] -0.024 | [3] -0.001 | [4] 0.06 | [5] -0.008 | [6] -0.016 | [7] 0.041 | [8] -0.005 | IRAK-1-4 Inhibitor I -0.012 | ibrutinib 0.018 | [9] 0.014 | ralimetinib 0.13 | [10] 0.111 | [11] -0.008 | [12] 0.014 | [13] 0.028 | [14] -0.04 | [15] -0.014 | [16] -0.036
